Screening data as filed in PubChem.
FBW7 act: human FBW7 E3 ligase activation, primary screen | 650,000 compounds, 0.13% hits | normalized activity (activation), % at 26.1 µM | AID 1259310 | AlphaScreen FBW7–phospho-cyclin E peptide binding, activator screen | Q969H0; in the data active = normalized activity above about 1.9%;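 note: purified mutant Fbw7 with reduced substrate affinity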
MITF primary: human MITF inhibition, primary screen; inhibition, % at 2.6 µM; AlphaScreen MITF homodimerization, bead proximity signal; O75030; 650,000 compounds, 0.91% hits; in the data active = inhibition above about 50%;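 note: 0% = vehicle wells with protein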
GPR151 ag: human GPR151 activation; AID 1508602; 650,000 compounds, 1% hits; Q8TDV0; activation, % at 11.2 µM; PathHunter beta-arrestin GPR151 cells, luminescence; in the data active = activation above about 4.9%;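 note: 0% = median of compound wells and 100% = cells with positive control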
TEAD-YAP inh: TEAD-YAP interaction inhibition; HEK-TIYL cells, TEAD-Gal4/YAP UAS-luciferase luminescence; inhibition, % at 9.12 µM; 640,000 compounds, 1.4% hits; AID 1259422; in the data active = inhibition above about 32%;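 note: 0% = median of test compound wells and 100% = reference inhibitor wells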
MITF inh conf: confirmation of human MITF inhibitors. shares compounds with MITF primary. AlphaScreen MITF homodimerization, biotin/His-MITF beads. inhibition, % at 2.6 µM. 4,700 compounds, 16% hits;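 active = inhibition above a cutoff derived from the DMSO control wells, cut at about 28% in these data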;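 note: 0% = MITF dimer wells with DMSO only; inhibitors lower the bead chemiluminescence by keeping MITF from dimerizing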
AS interf DR: counter-screen: compounds optically interfering with AlphaScreen. 480 compounds, 6% hits. AlphaScreen optical interference counterscreen, cell-free. shares compounds with MITF primary. IC50, µM; call rule not given here
AS interf ctr: counter-screen: compounds optically interfering with AlphaScreen; shares compounds with MITF primary; LysRS AlphaScreen counterscreen, signal interference, triplicate; inhibition, % at 2.6 µM; 4,700 compounds, 7.6% hits; AID 1259376;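 active = inhibition above a cutoff derived from the DMSO control wells, cut at about 30% in these data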
The depositor's hits bear a star; . = no result given; ! = not active in a repeat. The list is not random: actives were taken first. Their share in the collection is about 3.5%.

SMILES	FBW7 act	MITF primary	GPR151 ag	TEAD-YAP inh	MITF inh conf	AS interf ctr	others
CC1(C)C2CCC1(C)C(NCC(O)COc1ccc(C#N)cc1)C2 (centres undefined)	0	77*	-1	5	-18	-4
CCCCOc1ccc(NC(=O)CN2CCN(C(C)=O)CC2)cc1	0	66*	3	-4	14	15
CCOCCCNC(=O)CN1CC(=O)N2CCCC2C1=O (centres undefined)	1	13	-3	1	.	.
O=C(CSc1ccncc1)NCCN1Cc2ccccc2OC(c2ccccc2)C1 (centres undefined)	0	-4	2	5	.	.
COc1ccc(-c2c(Nc3cc(OC)ccc3OC)c(=O)c2=O)cc1	0	-5	2	9	.	.
COc1ccc(NC(=O)c2cnc(N3CCN(c4ccccn4)CC3)c3ccccc23)cc1Cl	0	-3	-1	19	.	.
O=[N+]([O-])c1cc(CN2CCCC2)c2cccnc2c1O	-1	99*	0	-2	106*	101*
O=C(Nc1ccc(Oc2ccccc2)cc1)c1ccc2c(=O)n(-c3cccc(C(F)(F)F)c3)c(=S)[nH]c2c1	0	-6	0	-1	.	.
COCCCNC(=S)NNS(=O)(=O)c1ccc(Br)cc1	0	4	-1	14	.	.
CCCCNc1ncnc2c1cnn2-c1ccc(Cl)cc1	0	0	1	-54	.	.
CCOC(=O)C1CCN(C(=O)/C=C/c2ccc(F)cc2)CC1	0	71*	0	-36	1	-2
Cc1cccc(NC2=C(C(=O)c3ccc(Cl)cc3)C(c3ccc(F)cc3)N(CCCCCC(=O)O)C2=O)c1 (centres undefined)	0	79*	1	-17	-3	-1
c1ccc(Nc2ncnc3nc(Nc4ccc(N5CCOCC5)cc4)[nH]c23)cc1	0	-12	1	-6	.	.
CS(=O)(=O)c1ncc(Cl)c(C(=O)N(Cc2ccccc2)c2ccccn2)n1	0	4	-1	-24	.	.
O=[N+]([O-])c1ccc(CN2CCN(c3ccccc3F)CC2)s1	0	53*	1	-7	6	10
CCOc1cccc(OCCCN2CCNCC2)c1	0	54*	0	-15	-1	-2
CC1CCN(CC(=O)Nc2ccc(N3CCCC3)cc2)CC1	0	55*	-1	-7	13	13
CCOc1ccc(/C(O)=C2/C(=O)C(=O)N(CCN(CC)CC)C2c2ccc(Cl)cc2)cc1C (centres undefined)	0	1	-1	7	.	.
O=C(CSc1nc2[nH]ncc2c(=O)n1-c1ccccc1)Nc1ccc(Br)cc1	0	-5	0	17	.	.
CC1CCN(C2CCN(Cc3cccc(Cl)c3)CC2)CC1	0	57*	1	2	-12	-6
CCOC(=O)C1CCCN(CCC(=O)Nc2ccccc2)C1 (centres undefined)	0	11	1	4	.	.
Cc1[nH]c2ccccc2c1/C=N/NC(=O)CCn1nnc2ccccc21	0	-7	0	-1	.	.
CC(=O)c1ccccc1OCCCCN1CCN(C)CC1	0	82*	2	2	-5	-7
Cc1cc(N2CCCC(C(=O)Nc3ccccc3)C2)n2ncnc2n1 (centres undefined)	0	-6	1	13	.	.
CCCCN(C)S(=O)(=O)c1cc(Br)cnc1N	0	4	0	0	.	.
SMILES	FBW7 act	MITF primary	GPR151 ag	TEAD-YAP inh	MITF inh conf	AS interf ctr	others
C=CCc1ccccc1OCCCNCCOC	0	59*	3	2	1	12
CC(C)N(CCNc1nc(NC2CCN(Cc3ccccc3)CC2)nc2c1ncn2C1CCCCC1)C(C)C	0	58*	-2	5	-1	11
COc1cc(CN2CCN(Cc3ccc(C(F)(F)F)cc3)CC2)cc2c1OCO2	0	61*	1	-12	3	37*
CCn1nc(C)c(CN2CCN(C3CCCC3)C(CCO)C2)c1C (centres undefined)	0	-7	1	9	.	.
O=C(CSc1nnnn1-c1ccc(F)cc1)NCCc1ccccc1	0	20	-1	7	.	.
O=C1N=C(N2CCN(CCO)CC2)S/C1=C\c1ccc(O)cc1	0	10	0	4	.	.
C=CCNC(=O)COc1cc(C)c(Cl)c(C)c1	0	10	3	-5	.	.
O=C(NCc1cccnc1)c1cccc(Nc2ncccn2)n1	0	9	1	1	.	.
Cc1cc(OCC(O)CNC2CCCC2)ccc1C(C)C (centres undefined)	0	13	0	12	.	.
CCc1nc2c(sc3cccc(F)c32)c(=O)n1CC(=O)NCc1ccc(Cl)cc1	0	55*	-1	-4	-5	-5
